# PubChem BioAssay AID449762 (Southern Research Specialized Biocontainment Screening …, 2010)
# Screen size: about 330,000 compounds; about 1,900 (0.58%) were called active. Roughly 4% stayed inconclusive and do not appear here. Only a sample is shown. Measured potencies and affinities stand elsewhere. Values without a mark were called inactive. No stated cut-off is given here; in the data, inconclusive means inhibition above about 70% without an active follow-up result; inactive means below that.
# Assay: M. tuberculosis growth inhibition, HTS (AID 449762);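 further: bacterial growth assessed after seven days of incubation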
# Details: M. tuberculosis H37Rv growth inhibition, 7H9 media; at 25 µM; stronger effect = higher value
row,SMILES,inhibition [%]
1,O=C(c1cc2ccccc2o1)N1CCN(S(=O)(=O)c2cccs2)CC1,0.69
2,O=C(c1ccco1)N1CCN(S(=O)(=O)c2ccc(Cl)s2)CC1,-11.2
3,CCOC(=O)Cc1nnc(NC(=O)c2ccccc2OC)s1,-7.9
4,N#Cc1ccc(S(=O)(=O)N2CCCN(c3nc4ccc(Cl)cc4s3)CC2)cc1,-8.22
5,O=[N+]([O-])c1ccc(N2CCN(Cc3ccc(Br)o3)CC2)cc1,2.93
6,Clc1ccc(N2CCN(Cc3ccc(Br)o3)CC2)cc1,0.17
7,COc1ccc(N(CC(=O)N/N=C/c2ccco2)S(=O)(=O)c2ccccc2)cc1,-4.51
8,O=C(c1ccoc1)N1CCC(CO)(CCc2ccccc2)CC1,-5.69
9,O=C(COc1ccccc1[N+](=O)[O-])Nc1ccccc1N1CCCCC1,-4.5
10,COC(=O)c1c(C)[nH]c(C(=O)/C=C/c2ccccc2Cl)c1C,3.39
11,O=C(COc1ccccc1)Nc1sc2c(c1C(=O)NCc1cccnc1)CCCC2,-7.35
12,O=C(Nc1sc2c(c1C(=O)NCc1cccnc1)CCCC2)c1ccco1,-2.45
13,O=C(Nc1c2c(nn1-c1ccc(F)cc1)CS(=O)(=O)C2)c1ccc2c(c1)OCO2,-6.48
14,Cn1cc(/C=C/C(=O)c2ccccc2)c2ccccc21,58.1
15,COc1ccc(C(=O)/C=C/c2cn(CC(O)CN3CCN(C)CC3)c3ccccc23)cc1OC (stereo unspecified),8.14
16,Cc1cc(C)c(CN2CCC(n3nccc3NC(=O)CCOc3ccccc3)CC2)cc1C,67.4
17,O=C(Nc1ccc(-c2ccccc2)cc1)c1ccccc1,9.06
18,COc1ccc(OCCN(C)CC(=O)Nc2c(C)cccc2C)cc1,-3.93
19,Cc1c(C(=O)Nc2ccc(F)c(F)c2)oc2ccc(S(=O)(=O)N3CCCCC3)cc12,4.31
20,Fc1ccc(Nc2ncnc3ccccc23)cc1,4.5
21,N=c1c2ccccc2nnn1-c1ccc(C(F)(F)F)cc1,-1.84
22,O=C(Nc1ncc2c(n1)-c1ccccc1OC2)c1ccc(Cl)cc1Cl,-7.91
23,CCCCc1ncc(CN2CCN(Cc3ccc(C)cc3)C(CCO)C2)[nH]1 (stereo unspecified),0.18
24,COc1ccc(NC(=O)C(=S)NC2CCCCC2)cc1,8.92
25,C=CCc1c(C)nc(C)nc1N/N=C/c1ccc(F)cc1,6.56
26,C=CCc1c(C)nc(C)nc1N/N=C/c1ccccc1,-2.25
